Bioassay records deposited in PubChem by several laboratories.
C8 TRAIL sens: caspase-8 TRAIL sensitization. NB7+C8 cells + TRAIL, ATPlite viability luminescence. inhibition (viability loss, TRAIL sensitization), % at 10 µM. actives 1% (n = 360,000). AID 624354;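 active = compounds causing at least 50% loss of cell viability in the single-dose screen, relative to plate controls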
STAT1 inh: STAT1 signaling inhibition; actives 0.35% (n = 200,000); inhibition, % at 5.5 µM; AID 920; NIH 3T3 STAT1-luciferase reporter, IFN-gamma, luminescence;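 active = inhibition above a set limit, the mean inhibition across all tested compounds plus 3 SD, cut at about 34% in these data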
Platelet DG rel: platelet dense granule release activity. actives 0.22% (n = 300,000). inhibition, %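 (compounds screened at 7.5 µM in platelet-rich plasma)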. human platelet-rich plasma, SFLLRN dense granule ATP release, luminescence;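 active = mean replicate score, as percent of positive control, at or above 50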
STAT3 blocker: reduces IL-6 driven STAT3 reporter signal; U3A cells, IL-6 STAT3-luciferase reporter, luminescence; host cell line lacks STAT1; inhibition, % at 5.5 µM; actives 0.89% (n = 190,000); AID 862;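 active = inhibition above the mean inhibition across all screened compounds plus 3 SD, cut at about 44% in these data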
PPC-1+TRAIL kill: kills PPC-1 cancer cells in the presence of TRAIL | PPC-1 cells + TRAIL, ATPLite viability luminescence | cell killing (% activity), % at 4 µM or 5 µM | actives 0.41% (n = 220,000) | AID 1443;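 active = cell killing above 50% in the first pass at 4 µM, then a duplicate retest at 5 µM averaging 50% or more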
PPC-1 tox: PPC-1 cell cytotoxicity; shares compounds with PPC-1+TRAIL kill; actives 50% (n = 1,200); cytotoxicity, % at 5 µM; AID 1447; PPC-1 viability, ATPlite luminescence, overnight;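 active = reconfirmed compounds whose average cytotoxicity reaches 50% or more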
Hits are given with their value; i = inactive; nt = no result given. This is a sample that favours compounds with a hit; in the whole collection about 1.6% have one here.

SMILES	C8 TRAIL sens	STAT1 inh	Platelet DG rel	STAT3 blocker	PPC-1+TRAIL kill	PPC-1 tox
CC(C)C[C@@H](CN1CCC[C@H]1CN1C(=O)C(=O)NC[C@@H]1Cc1ccccc1)N1C[C@H](Cc2ccccc2)N(CC2CCCCC2)C(=O)C1=O	i	nt	nt	nt	nt	nt
Cc1ccccc1-c1nc(-c2ccccn2)no1	87	77	i	99	84	80
Cc1ccc2nc(-c3ccc4c(c3)OCCO4)cn2c1	92	nt	i	nt	93	92
CC(=O)Nc1sc2c(c1-c1nc3ccccc3s1)CCN(C(C)C)C2	54	i	nt	nt	i	i
Cc1ccc2nc(NC(=O)c3ccccn3)sc2c1	91	89	i	98	91	89
Cc1cccc2nc(=S)n(C(=O)c3ccco3)n12	54	i	i	i	i	i
CCCCN(C)S(=O)(=O)c1c(C)[nH]c(=O)[nH]c1=O	i	i	i	i	i	i
Fc1cccc(Cc2c(-c3ccco3)nc3ccc(Br)cn23)c1	i	nt	nt	nt	nt	nt
CCN(CC)S(=O)(=O)c1ccc(C(=O)NCC(=O)NCc2ccc3c(c2)OCO3)cc1	i	nt	nt	nt	nt	nt
CC(=O)Nc1ccc2nc(NC(=O)C(Cl)(Cl)Cl)sc2c1	i	i	i	i	i	nt
CC(=O)OC(Cn1nc(C)cc1C)c1ccccc1 (centres undefined)	i	i	nt	i	i	i
N/C(=N\OC(=O)c1ccc(Cl)cc1Cl)c1ccccc1	94	i	i	i	65	62
Clc1ccccc1CSc1ncccn1	i	i	i	i	i	i
CC(=O)Nc1cccc(-c2nc3ccc(NC(C)=O)cc3s2)c1	i	i	i	i	i	i
CC(C)c1ccc(-c2nc3ccccc3s2)cc1	93	nt	i	nt	91	92
COc1ccc(-c2cn3c(C)c(C(=O)N4CCCc5ccccc54)sc3n2)cc1	i	i	i	i	nt	nt
Cn1cccc1C(=O)NC(=O)COC(=O)c1ccc(S(C)(=O)=O)c([N+](=O)[O-])c1	i	nt	nt	nt	nt	nt
COc1ccc(C#Cc2cnc3c(c2)C(=O)N([C@H](C)CO)C[C@@H](C)[C@H](CN(C)C(=O)CN(C)C)O3)cc1	i	nt	nt	nt	nt	nt
COc1cc(CN2C[C@@H](CO)O[C@@H](n3cnc4c(N5CCN(C)CC5)ncnc43)C2)cc(OC)c1OC	i	nt	nt	nt	nt	nt
CC(=O)Nc1ccc(C(=O)OCC(=O)c2cccc([N+](=O)[O-])c2)cc1	i	i	i	i	i	nt
Cc1cc(N)ccc1NC(=O)CN1CCCC1	i	nt	i	nt	nt	nt
CCOc1ccc2nc(NC(=O)c3ccccn3)sc2c1	82	nt	81	nt	84	81
Cc1cccc(OCCn2c(NC(=O)c3ccco3)nc3ccccc32)c1	i	i	i	i	i	i
CCC(c1nc2ccccc2[nH]1)n1c(=O)c(-c2ccco2)nc2ccccc21 (centres undefined)	i	nt	nt	nt	nt	nt
CCc1ccc(NC(=O)c2cnn3ccccc23)cc1	58	78	i	98	i	50
SMILES	C8 TRAIL sens	STAT1 inh	Platelet DG rel	STAT3 blocker	PPC-1+TRAIL kill	PPC-1 tox
COc1ccccc1-c1cnc2c(c1)C(=O)N([C@@H](C)CO)C[C@@H](C)[C@H](CN(C)C(=O)c1cccnc1)O2	i	nt	nt	nt	nt	nt
Cn1c(=O)[nH]c(=O)c2c1nc(CN1CCN(c3cccc(Cl)c3)CC1)n2Cc1ccccc1Cl	i	i	i	i	i	nt
O=S(=O)(c1cccc(-c2nc3ccccc3s2)c1)N1CCCC1	i	i	i	i	i	i
CCOC(=O)CSc1ncnc2c1cnn2-c1ccccc1	i	i	i	i	i	nt
O=C(N/N=C/c1cccnc1)c1ccc2c(c1)OCCO2	81	i	i	i	55	59
CC[C@@]1(O)C(=O)OCc2c1cc1n(c2=O)Cc2cc3c(N)cccc3nc2-1	i	nt	i	nt	i	i
COc1cccc2c1C(=O)O/C2=C/c1ccc2c(c1)OCO2	63	i	i	i	i	i
Cc1cc(Nc2ccccc2C(=O)O)n2ncnc2n1	i	nt	nt	nt	nt	nt
CCCCNC(=O)C1(C)CCN1C(=O)c1csnn1 (centres undefined)	i	nt	nt	nt	nt	nt
Cc1cc(N2CCOCC2)nc(NCc2ccccc2)n1	i	i	i	i	i	nt
Nc1cccc(-c2nc3ccccc3s2)c1	51	i	i	i	i	i
CCc1ccc(C(=O)Nc2nnn(CC)n2)cc1	66	i	i	i	63	57
O=C(/C=C/c1ccccc1)NC(=S)Nc1ccccc1C(=O)NC1CCCCC1	i	i	i	i	i	nt
Cc1cc(/C=N/NC(=O)c2ccncc2)c(C)n1-c1ccccc1	i	i	i	i	i	nt
CCOC(=O)C1(C)CCCN(C(=O)c2cc(F)ccc2C)C1 (centres undefined)	i	nt	nt	nt	nt	nt
COc1ccc(Cl)cc1NC(=O)N1CCN(S(C)(=O)=O)CC1	i	i	i	i	i	i
Cc1cccc(-n2ncc3c(N(C)C4CCCCC4)ncnc32)c1	88	nt	i	nt	80	82
COc1ccc2nc(N=Nc3ccc(N(C)C)cc3)sc2c1	94	53	nt	44	90	90
COc1cccc(CSc2nc3ccncc3[nH]2)c1	86	nt	i	nt	83	81
CN(C)CCCNc1c2c(nc3ccccc13)CCC2	i	nt	i	nt	nt	nt
COc1cc(OC)c(NC(=O)CCNS(=O)(=O)c2ccc3c(c2)CC(C)N3C(C)=O)cc1Cl (centres undefined)	i	nt	i	nt	nt	nt
O=C1NC[C@@H](CCCCN2C[C@H](Cc3ccc(O)cc3)N(Cc3ccccc3)C(=O)C2=O)N(CCC2CCCCC2)C1=O	i	nt	nt	nt	nt	nt
COc1cc(/C=C/c2cc(C(=O)O)c3ccccc3n2)ccc1OC(F)F	83	nt	i	nt	80	79
CC(c1nc2ccccc2[nH]1)N(C(=O)C1=NNC(=O)CC1)c1ccccc1 (centres undefined)	i	nt	nt	nt	nt	nt
O=C(c1ccccn1)N(Cc1ccco1)C1(C(=O)Nc2ccc(Br)cc2)CCCCC1	i	nt	nt	nt	nt	nt
SMILES	C8 TRAIL sens	STAT1 inh	Platelet DG rel	STAT3 blocker	PPC-1+TRAIL kill	PPC-1 tox
CCn1c(-c2cc(-c3ccc(OC(C)C)cc3)nc3ccccc23)n[nH]c1=S	56	i	i	i	i	i
COC(=O)c1sc(NC(=S)NC(=O)c2ccccc2F)nc1C	i	i	i	i	i	nt
CC(C)Cc1nc2oc3c(NCCCN4CCOCC4)ncnc3c2c2c1CCC2	i	i	i	i	i	nt
CN(C)c1ccc(C(=O)C=Cc2ccc([N+](=O)[O-])cc2)cc1	i	nt	nt	nt	nt	nt
CC(=O)Nc1nonc1NC(C)=O	i	i	i	i	i	nt
COCCNC(=O)C1CCCN(C(=O)c2ccc3ccccc3n2)CC1 (centres undefined)	i	nt	nt	nt	nt	nt
COc1ccccc1-c1nc(-c2ccccn2)no1	73	36	i	75	63	63
Cn1c(=N)n(CC(=O)c2ccccc2)c2ccccc21	81	nt	i	nt	53	57
CC(=O)Nc1ccc(C(=O)N/N=C/c2cccnc2)cc1	i	i	i	i	i	nt
CSc1cc(C)n(-c2ccccc2)c(=S)c1C(C)=O	i	i	i	i	i	i
O=C(N/N=C/c1ccc2c(c1)OCO2)c1cccnc1	i	nt	i	nt	nt	nt
CC(C)NC(=O)C1(C)CSCC(=O)N1C1CC1 (centres undefined)	i	nt	nt	nt	nt	nt
